Source: PubChem BioAssay (NCI)
This is part of a sample that, as a whole, favours compounds with a hit. Of some 83,000 tested, about 20% had one in any assay.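 Each cell line was grown in a 96-well plate and treated with one concentration of compound for 48 hours. Values below 10 were considered active.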 Unmarked numbers belong to inactive results. Calls of active or inactive are those of the source.

Experiments:
Test in all cases: NCI-60 one-dose screen, 48 h (100 = growth as untreated, 0 = no growth, -100 = all killed)
Settings in all cases: 10 µM unless noted
[1] = test system: NCI-H23 lung
[2] = test system: NCI-H226 lung
[3] = test system: NCI-H322M lung
[4] = test system: HOP-62 NSCLC
[5] = test system: NCI-H460 lung
[6] = test system: HOP-92 NSCLC
[7] = test system: NCI-H522 lung
[8] = test system: A549/ATCC NSCLC
[9] = test system: 786-0 renal
[10] = test system: COLO 205 colon

| SMILES | growth [1] | growth [2] | growth [3] | growth [4] | growth [5] | growth [6] | growth [7] | growth [8] | growth [9] | growth [10] |
| --- | --- | --- | --- | --- | --- | --- | --- | --- | --- | --- |
| CCCCCC(=O)N(CCCC)CCCC | 107% | 99.7% | 89.4% | 104% | 110% | 91.7% | 97.6% | 100% | 104% | 125% |
| Cc1ccc(NC(=O)c2sc3nc4c(cc3c2N)C(=O)CCC4)cc1C | 32.7% | 80.2% | 42.5% | 23.5% | 7.88% (active) | 90.8% | -9.22% (active) | 19.5% | 37.4% | -25.2% (active) |
| CCCCCCCCCC(=O)Oc1ccc(/C(=C(/C)c2ccccc2)c2ccc(OCCN3CCCC3)cc2)cc1 | 26.8% | 65.7% | 32.8% | -1.82% (active) | -7.47% (active) | -19% (active) | -26.3% (active) | 11.3% | -58.6% (active) | -57.1% (active) |
| O=C(N/N=C/c1ccc(O)cc1O)c1cccnc1 | 45.3% | 70.5% | 29.9% | 43.2% | 10.9% | 56.4% | -6.04% (active) | 46.4% | 37.9% | 23.4% |
| CC[C@H](Nc1nc(N)nc(C)c1C#N)c1nc2cccc(NCc3ccc(C(=O)NO)cc3)c2c(=O)n1-c1ccccc1 | -22.9% (active) | 24.3% | 15% | 9.2% (active) | 3.85% (active) | -16.7% (active) | -37.6% (active) | 1.14% (active) | 6.94% (active) | -2.48% (active) |
| Cc1cc(Nc2nc(N3CCNCC3)nc3ccccc23)n[nH]1 | 96.4% | 86.5% | 91.1% | 109% | 93.4% | 80.2% | 76.4% | 80.8% | 76.1% | 90.8% |
| COc1ncc(-c2ccc3ncnc(Nc4cccc(Cl)c4)c3c2)cc1NS(C)(=O)=O | 37.4% | 47.2% | -6.97% (active) | 56.6% | 28.3% | -14.7% (active) | 33.3% | 15.8% | 46.2% | 41.5% |
| COc1cc(OC)c(/C=C/C(=O)c2c(OC)cc(OC)cc2OC)c(OC)c1 | 6.77% (active) | 36.1% | 21.4% | 27% | 5.86% (active) | 130% | 2.82% (active) | 25.1% | 29% | -6.76% (active) |
| O=C1c2c[n+](Cc3ccccc3)ccc2-c2nc3ccccc3c3ccnc1c23 | -32.8% (active) | -92.2% (active) | -17.8% (active) | -27.2% (active) | -55% (active) | -45.4% (active) | -66.3% (active) | -26.1% (active) | -5.78% (active) | -90.1% (active) |
| CC(C)(C)n1cc(-c2ccnc(NCCCNS(=O)(=O)c3cccc4ccccc34)c2)c(-c2cccc(O)c2)n1 | 42.1% | 41% | 43.4% | 47.7% | 2.1% (active) | 37.7% | 15.8% | 29.2% | -0.248% (active) | -79.1% (active) |
| O=c1c2c3c(sc2n2c(CCl)nnc2n1Cc1ccccc1)CCCC3 | -42.1% (active) | -60.9% (active) | -97% (active) | 54.7% | -11.5% (active) | -81.7% (active) | -57.1% (active) | 28.5% | -18% (active) | -39.1% (active) |
| COc1ccc(-n2c(C)nc3c(c(C)nn3-c3ccccc3)c2=O)cc1 | 18.4% | 51.3% | 49.9% | 34.4% | 3.74% (active) | 27.6% | -14% (active) | 16.3% | 27.4% | -45.6% (active) |
| CCOC(=O)C(C#N)C1CCCCC1 (stereo not given) | 93.6% | 83.4% | 92.1% | 90.4% | 123% | 80.7% | 96.9% | 105% | 105% | 127% |
| COc1cc2c(cc1O)CCc1cc(O)cc(OC)c1-2 | 99.3% | 87.4% | 101% | 105% | 93.8% | 103% | 61.5% | 87.6% | 97.1% | 110% |
| Cn1cc(-c2ccc(-c3cn(C)c4ncccc34)[nH]2)c2cccnc21 | 70.7% | 88.8% | 86.1% | 66.5% | 97.8% | -4.05% (active) | -77.3% (active) | 84.2% | 99% | -23.6% (active) |
| CC/C(Cc1ccccc1)=C(/c1ccc(O)cc1)c1ccc(OCCN2CCCC2)cc1 | 8.75% (active) | 71.2% | -18% (active) | -22.3% (active) | -90.5% (active) | -12.8% (active) | -54.3% (active) | -59.1% (active) | -83.6% (active) | -71.8% (active) |
| COCCOC(=O)C1=C(C)NC(=S)NC1c1ccc2c(c1)OCO2 (stereo not given) | 96.2% | 90.2% | 101% | 98% | 112% | 108% | 94.3% | 101% | 107% | 117% |
| COc1cc(C2C(C(=O)c3cccs3)=C(O)C(=O)N2CCN2CCOCC2)cc(OC)c1OC (stereo not given) | 103% | 103% | 102% | 107% | 101% | 99.8% | 92.2% | 104% | 103% | 111% |
| COC(=S)SCN(CSC(=S)OC)c1ccc(Cl)cc1 | 80% | 69.9% | 76.1% | 76.9% | 87% | 74.7% | 79.9% | 81.6% | 94.3% | 111% |
| COCCCNc1nc(NC(=O)c2ccc(F)cc2C)cc(-c2cccnc2)n1 | 107% | 89.1% | 102% | 99.4% | 102% | 67% | 78.6% | 79.8% | 98.4% | 111% |
| Nc1cc(-c2nc3sccn3c2-c2ccnc(NCCCNS(=O)(=O)c3ccc(F)cc3)n2)ccc1F | 63.5% | 50.7% | 69.9% | 78.1% | 47.4% | 96.9% | 48% | 41.4% | 61.3% | 32.4% |
| CC1=N/C(=C\c2cccc(Br)c2)C(=O)O1 | 106% | 106% | 106% | 92.8% | 106% | 107% | 87.7% | 89.3% | 102% | 106% |
| COc1cc(OC)c(/C=C/S(=O)(=O)Cc2ccc(OC)c(N)n2)c(OC)c1 | 26.6% | 59.6% | 36.3% | 11.6% | 8.27% (active) | 79.9% | -36.1% (active) | 6.41% (active) | 15.9% | -70.7% (active) |
| CN1/C(=C\C=C\C2=[N+](C)c3ccccc3C2(C)C)C(C)(C)c2ccccc21 | -6.67% (active) | 5.56% (active) | 8.56% (active) | 3.55% (active) | 0.247% (active) | -18.1% (active) | -41.7% (active) | 6.73% (active) | 2.93% (active) | -88.5% (active) |
| COc1ccccc1N1CCN(CCn2c(=O)c3c(c4ccccc4n3C)n(C)c2=O)CC1 | 103% | 82.9% | 101% | 107% | 96.7% | 92.1% | 45.2% | 71.5% | 111% | 100% |
| COc1ccc(C/C(C)=C(\c2ccc(OCCN3CCCCCC3)cc2)c2ccc(OC(=O)C3CCCCC3)cc2)cc1 | 63.5% | 78.3% | 73.5% | 74.5% | 38.1% | 19.6% | 63.4% | 65.2% | 68.9% | 10.5% |
| CSc1nc2sc3c(c2c(=O)n1-c1ccc(C(C)C)cc1)CCC(=O)C3 | -1.79% (active) | 65.6% | 31.6% | 15.2% | 1.54% (active) | -18.2% (active) | -75.3% (active) | 67.9% | 18.7% | -67.7% (active) |
